Hits are enriched below; roughly 2.2% of the tested compounds scored in any of these assays.
Nrf2 inh = blocks Nrf2 signaling; A549 ARE-Fluc reporter, luciferase luminescence, 18-24 h; Potency, µM (top dose mostly 46 µM), hits mostly inhibitors; actives 2.1% (n = 360,000); AID 504444; note: nearly all actives have a fitted effect of over 60% in size
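A549 ARE_Fluc cells, 5000/well, 5% FBS OPTI-MEM; compounds in dose-response, 18-24 h at 37 °C/5% CO2; CellTiter-Fluor viability read (Ex 405/Em 525), then BugLite luciferase luminescence = Nrf2 activity.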
Nrf2 activator = activators of Nrf2 (ARE) signaling; AREc32 ARE-luciferase reporter (MCF7-derived line), luminescence, 24 h; Potency, µM (titrated, usually from 46.1 µM), usual class: activators; actives 0.31% (n = 410,000); note: nearly all actives have a fitted effect of over 65% in size
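Each well held 1000 AREc32 cells, which were incubated with compound for 24 hr at 37 deg C after overnight attachment, and ARE reporter activity was quantified by firefly luciferase luminescence.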
Pin1 inh = blocks the human prolyl isomerase Pin1 | Pin1 FP peptide displacement, HiFluor488, 10 min | Potency, µM (highest dose often 115 µM), most hits filed as inhibitors | actives 0.009% (n = 390,000) | Q13526 | AID 504891; active = well fitted inhibition curve with a large enough effect in the polarisation, with a control signal flat, not every such curve was filed as active; inconclusive = small, poorly fitted or top-dose-only effect, or effect the other way, or a change in a side signal; inactive = no such curve, though single readings can be large or run the other way; the % refers to the polarisation
Target sequence (Q13526 whole entry, looked up): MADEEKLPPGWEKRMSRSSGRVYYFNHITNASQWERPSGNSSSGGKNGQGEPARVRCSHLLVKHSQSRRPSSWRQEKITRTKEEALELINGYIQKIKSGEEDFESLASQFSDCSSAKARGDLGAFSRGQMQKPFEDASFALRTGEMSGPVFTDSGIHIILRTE
A549 viability = counter-screen for Nrf2 inhibitors: cytotoxicity in A549 cells | actives 0.16% (n = 390,000) | A549 ARE-Fluc cells, CellTiter-Fluor viability, 18-24 h | AID 504648 | Potency, µM (series often up to 46 µM), hits mostly inhibitors
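A549 ARE_Fluc cells in 5% FBS OPTI-MEM were exposed to compounds in concentration-response for 18-24 h at 37 deg C. Viability was read by CellTiter-Fluor fluorescence (Ex 405/Em 525) after 30 min, before the luciferase read.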
Each line names hits and unclear results; the compound was inactive in the other large screens. Unless noted, calls come from the whole dose curve; as a rule, active = well fitted curve in the direction sought with a large enough effect; inconclusive = small, poorly fitted or top-dose-only effect, or another doubt; inactive = no such curve, though single readings can be large; an effect the other way counts as inactive or inconclusive.

COc1ccc2c(n1)Sc1nc3ccccc3nc1N2	Nrf2 inh inconclusive, Nrf2 activator 4.5µM, Pin1 inh inconclusive
Cc1cccc(Nc2cc(C)nc3ccccc23)c1	Nrf2 inh inconclusive, A549 viability inconclusive
O=C1OCC2=C1C(c1cccc(Cl)c1)CC(=O)N2c1ccc(C(F)(F)F)cc1 (stereo not given)	none
CC(C)C(=O)N[C@H]1CCC2C3CC=C4C[C@@H](O)CC[C@]4(C)C3CC[C@@]21C (stereo not given in full)	none
c1coc(-c2cnc3ccccc3n2)c1	Nrf2 activator 4µM (no result: Nrf2 inh, Pin1 inh, A549 viability)
COc1ccc(S(=O)(=O)NCc2ccco2)c2ccccc12	Nrf2 inh 3.7µM, Nrf2 activator inconclusive, A549 viability inconclusive
Cc1cccc2cc(-c3ccccc3)c(-c3ccccc3)c[n+]12	Nrf2 inh 23µM
C=CCN1C(=O)/C(=C\c2ccco2)C(C(=O)OC)=C1C	Nrf2 activator inconclusive
CCc1ccc(-c2nc3c(=O)n(C)c(=O)nc-3n(CC)n2)cc1	Nrf2 inh 15µM, A549 viability inconclusive (no result: Nrf2 activator, Pin1 inh)
Cc1cc2oc(=O)cc(CSc3nnc(C)n3N)c2cc1C(C)C	none (no result: Nrf2 inh)
C#CC[N+](C)(C)CC#Cc1ccc(Cl)cc1	none
Cc1ccc(C)c(N2CCN(C(=O)c3cnn(C(C)(C)C)c3C3CCN(C(=O)OC(C)(C)C)CC3)CC2)c1	Nrf2 inh 20.6µM
COc1ccccc1NS(=O)(=O)c1ccc(C(=O)N2CCCCCC2)cc1	Nrf2 inh 10.3µM
O=C(N/N=C/c1ccc([N+](=O)[O-])o1)c1cc(-c2cccc(Br)c2)nc2ccccc12	Nrf2 inh 13µM, Nrf2 activator inconclusive, A549 viability inconclusive
CC(=O)Nc1ccc(NC(=O)CCCn2nc(C)c3sc4ccccc4c3c2=O)cc1	Nrf2 inh inconclusive, A549 viability inconclusive
Cc1cccc(Cn2cc(S(=O)(=O)c3ccccc3)c(=O)c3cc(F)c(N4CCOCC4)cc32)c1	none
O=C(NCC1CCN(Cc2ccc(F)cc2)CC1)c1cc2ccc3cccnc3c2[nH]1	Nrf2 inh inconclusive
O=C(Cn1cnc2onc(-c3ccc(F)cc3)c2c1=O)Nc1ccc(F)c(Cl)c1	Nrf2 inh inconclusive
CN1CCCC1CCNc1ncnc2ccc(-c3ccc4c(c3)OCO4)cc12 (stereo not given)	none (no result: Nrf2 activator)
NCC(=O)Nc1cccc(-c2nn3c(=O)cc(N4CCNCC4)nc3s2)c1	Pin1 inh inconclusive (no result: Nrf2 activator)
O=S(=O)(Nc1ccc2c(c1)nc1n2CCN(Cc2ccccc2)C1)c1ccc(Cl)cc1	Nrf2 inh 13µM, A549 viability inconclusive
FC(F)(F)c1cc(-c2ccc(Cl)cc2)nc(NCc2cccnc2)n1	Nrf2 inh 15µM
COCCCNC(=O)CSc1nc(-c2cccc(F)c2)[nH]c1-c1ccccc1	Nrf2 inh 15µM
O=C(O)c1ccc(COc2ccc3ccccc3c2/C=C2/NC(=O)N(Cc3ccc(F)cc3)C2=O)cc1	Nrf2 inh 21µM (no result: Pin1 inh)
CCCCCn1c(Sc2nc3ccccc3s2)nc2c1c(=O)[nH]c(=O)n2C	Nrf2 inh 16.4µM
Cc1c(P(=S)(c2ccccc2)c2ccccc2)c2ccccc2n1C/C=C/c1ccccc1	none (no result: Nrf2 activator)
C[C@H](CO)N1C[C@H](C)[C@@H](CN(C)CC2CCCCC2)Oc2c(NC(=O)CCC(F)(F)F)cccc2C1=O	Nrf2 inh 18.4µM
CC[n+]1ccccc1/C=C/c1ccc(N(C)C)cc1	Nrf2 inh 5.8µM, Pin1 inh inconclusive, A549 viability 10µM
Nn1cnnc1SCC(=O)Nc1ccc(C2CCCCC2)cc1	none
CCOC(=O)C(C)N1C(=O)S/C(=C/c2ccc3c(c2)n(C)c(=O)n3C)C1=O (stereo not given)	Nrf2 inh 21µM, Nrf2 activator inconclusive
O=C(Nc1nnc(C2CC2)s1)c1ccc(Cl)c(S(=O)(=O)N2CCc3ccccc3C2)c1	Nrf2 inh 23µM
c1cc(C2CCN(Cc3nc(-c4ccc5c(c4)OCO5)no3)CC2)ccn1	Nrf2 inh 16.4µM
O=C(c1ccco1)N1CCC(c2nc3c(nnn3Cc3c(Cl)cccc3Cl)c(=O)[nH]2)CC1	none
CC1(C)CC(=O)C/C(=N/NC(=O)c2ccc(-c3ccccc3)cc2)C1	Nrf2 inh 16.4µM
Cc1ccc2c(Sc3ccc(Cl)cc3)c(C(=O)N3CCCCC3)[nH]c2c1	none
NS(=O)(=O)c1ccc(N/N=C/c2cn(-c3ccccc3)nc2-c2ccccc2)c([N+](=O)[O-])c1	Nrf2 inh 23µM, A549 viability 21µM
C=C1C(=O)O[C@@H]2[C@H]3O[C@]3(C)CC/C=C(\C)CC[C@@H]12	Nrf2 activator inconclusive
Cc1c(C(O)(c2ccccc2)c2ccccc2)[n+]2ccccc2n1C	none (no result: Nrf2 activator)
COc1cc(C(CC(=O)Nc2ccc(Br)cn2)N2Cc3ccccc3C2=O)cc(OC)c1OC (stereo not given)	Nrf2 inh inconclusive
CCOC(=O)c1c(C)[nH]c(C)c1S(=O)(=O)N1CCCC(C(=O)N2CCN(c3cccc(Cl)c3)CC2)C1 (stereo not given)	none (no result: Nrf2 inh)
COc1ccc(CN(C(=O)CSc2nnc(-c3ccccc3F)o2)c2ccc(F)cc2)cc1	Nrf2 inh 21µM
CCn1c(C)c(C)c2cc(C(=O)NCC(C)c3ccccc3)ccc21 (stereo not given)	Nrf2 inh inconclusive, Pin1 inh inconclusive
CC(Cc1cccs1)NC(=S)Nc1ccc(Cl)cc1 (stereo not given)	Nrf2 inh 18µM
COc1ccccc1CNC(=O)C1CCCN(c2nnc(-n3c(C)ccc3C)s2)C1 (stereo not given)	none
Cc1ccc(-c2cnc(N3CCC(C(N)=O)CC3)s2)cc1	none (no result: Nrf2 inh, Nrf2 activator, A549 viability)
CCOC(=O)c1cccc(NC(=O)CCc2c(C)nn(-c3ccc(N4CCCCC4)nn3)c2C)c1	none
COc1ccc(C2CC(=O)c3cc(-c4nc(-c5cccc([N+](=O)[O-])c5)cs4)c(=O)n(-c4ccccc4C)c3C2)cc1 (stereo not given)	Nrf2 inh inconclusive
O=[N+]([O-])c1ccc(Cl)c(C[n+]2cccc3ccccc32)c1	Nrf2 inh 11.6µM, Pin1 inh inconclusive
CCC(C)NC(=O)c1ccc2c(c1)N=C(C)c1cc(C)ccc1S2 (stereo not given)	none
Cn1c(CSCc2ccc(F)cc2)nnc1SCC(=O)Nc1nccs1	Nrf2 inh 18.4µM, A549 viability inconclusive
CC(=NNC(=S)Nc1ccccc1)c1ccccn1	none (no result: Nrf2 inh, Pin1 inh, A549 viability)
Oc1ccc(Oc2ccccc2F)c2cccnc12	none (no result: Nrf2 activator)
Cc1cn(C)c(CC(=O)Nc2cccc(Cl)c2C)c1C(=O)O	none (no result: Nrf2 inh)
COc1ccc(S(=O)(=O)N2CCCC(C(=O)Nc3cccnc3)C2)cc1Cl (stereo not given)	Nrf2 inh 16µM
CC(C)(C)c1ccc(Cn2nnc3c(=O)[nH]c(C4CCN(C(=O)c5ccco5)CC4)nc32)cc1	Nrf2 inh 26µM, A549 viability inconclusive
O=C(O)CCNc1cc(N2CCN(C(=O)c3ccco3)CC2)c2noc3c2c1C(=O)c1ccccc1-3	Nrf2 inh inconclusive, Pin1 inh inconclusive, A549 viability 18µM
COc1ccc(S(=O)(=O)N(C)c2ccc(C(=O)N3CCCCC3)cc2)cc1	Nrf2 inh inconclusive
CCOc1nc(C#N)nc(N2CCCCC2)n1	Nrf2 inh 16µM
CC(=O)c1c(C)[nH]c(C(=O)Nc2cccc(C(F)(F)F)c2)c1C	Nrf2 inh 21µM, A549 viability inconclusive
